Screen size: about 220,000 compounds; about 16,000 (7.3%) were called active. A call without a number means that no potency is given here. Roughly 25% stayed inconclusive and do not appear here. This excerpt belongs to a sample that is enriched for actives. A number with no mark means an inactive call. Calls come from the whole dose curve; as a rule, active = well fitted inhibition curve with a large enough effect (not every such curve was filed as active); inconclusive = small, poorly fitted or top-dose-only effect, or another doubt; inactive = no such curve, though single readings can be large or run the other way.
Potency is the fitted concentration of half-maximal effect.

The target in this test is Aldehyde dehydrogenase 1A1 (Homo sapiens) (UniProt P00352). The test is described as follows: qHTS Assay for Inhibitors of Aldehyde Dehydrogenase 1 (ALDH1A1). Conditions: Purified ALDH1A1, NADH fluorescence, propionaldehyde substrate; series mostly up to 75.3 µM.
Sequence of Aldehyde dehydrogenase 1A1 (Homo sapiens) (P00352 whole entry, looked up): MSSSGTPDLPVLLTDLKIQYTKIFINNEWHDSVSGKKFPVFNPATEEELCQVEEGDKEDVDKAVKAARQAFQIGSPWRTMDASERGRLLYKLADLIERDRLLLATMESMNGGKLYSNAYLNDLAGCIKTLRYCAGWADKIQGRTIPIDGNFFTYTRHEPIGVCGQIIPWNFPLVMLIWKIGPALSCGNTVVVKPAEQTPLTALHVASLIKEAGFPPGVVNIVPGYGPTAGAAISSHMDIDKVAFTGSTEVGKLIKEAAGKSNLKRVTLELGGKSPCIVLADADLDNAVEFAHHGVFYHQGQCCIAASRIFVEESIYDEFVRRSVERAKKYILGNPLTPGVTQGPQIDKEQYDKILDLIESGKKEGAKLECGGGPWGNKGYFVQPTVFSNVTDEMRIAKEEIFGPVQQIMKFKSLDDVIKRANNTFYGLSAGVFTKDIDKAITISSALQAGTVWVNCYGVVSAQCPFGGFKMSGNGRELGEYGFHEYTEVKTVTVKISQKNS
For `CC(C)(C)NC(=O)c1cc(NC(=O)c2ccco2)cc(NC(=O)c2ccco2)c1`, the Potency entry is “inactive”.

With `COc1ccc(NC(=S)NCC2CCN(c3ccc(OC)cc3)C2)cc1` (centres undefined), the Potency was 35.5 µM (active).

As for `CCOCCCNC(=O)c1c[nH]c2cc(C)ccc2c1=O`, the Potency entry is “inactive”.

On to `OC(COCCC12CC3CC(CC(C3)C1)C2)CN1CCCCC1` (centres undefined), for which the Potency is 20 µM (active).

As for `Cc1ccc(SCC(=O)Nc2ncc(C)s2)cc1`, the Potency entry is “inactive”.

Take `CCOC(=O)c1c(NC(=O)CSc2nnc(Cc3csc(N)n3)n2C)sc(C)c1C`: the Potency is 7.94 µM (active).

As to `Cc1ccc(C(=O)N/C(=C/c2cccs2)C(=O)N2CCCCC2)cc1`, the Potency entry is “inactive”.

Turning to `Cc1cc(/C=N/n2cnnc2)c(C)n1-c1cccc(C(=O)O)c1`, the Potency entry is “inactive”.

Consider `O=C1CCC/C(=N\NC(=O)NC2CCCCC2)C1`, for which the Potency entry was “inactive”.

With `C/C(N)=C(/C#N)C(=O)COC(=O)c1cc(-c2ccccc2)nc2ccc(Br)cc12`, the Potency result was “inactive”.

`O=[N+]([O-])c1ccccc1Nc1ccc(O)cc1`: the Potency result is “inactive”.

Take `CCc1nc(C)cn1S(=O)(=O)c1cc([N+](=O)[O-])ccc1Cl`: the Potency was 7.94 µM (active).

As for `CSCCNCc1cn(-c2ccc(F)cc2F)nc1-c1ccccc1C`, the Potency was 35.5 µM (active).

Regarding `COc1ccc(C(=O)CSc2nccc(=O)[nH]2)cc1`, the Potency entry was “inactive”.

Regarding `N/C(=N\OC(=O)c1ccc([N+](=O)[O-])cc1)c1ccccn1`, the Potency entry is “inactive”.

Consider `Cc1ccc(S(=O)(=O)N2CCC(C(=O)N[C@@H](C)C(=O)NCCc3ccccc3)CC2)cc1`, for which the Potency result is “inactive”.

Regarding `CCOc1ccc(NC(=O)Nc2cc(C)ccc2OC)cc1`, the Potency result is “inactive”.

As for `CCOc1cccc(-c2nn3c(-c4ccccn4)nnc3s2)c1`, the Potency result is “inactive”.

For the molecule `O=c1[nH]c(CN2CCOCC2)nc2scc(-c3ccccc3)c12`, the Potency result is “inactive”.

For the molecule `Cc1[nH]n(C)c(=O)c1C(=O)c1c(-c2c(Cl)cccc2Cl)noc1C`, the Potency is 8.91 µM (active).

On to `CC(=O)Cc1nsc(NC(=O)c2csc3c2CCCC3)n1`, for which the Potency result was “inactive”.

As for `Nc1c(NCCc2ccccc2)c2ccccc2oc1=O`, the Potency result was “inactive”.

Turning to `O=C(Nc1cccnc1)c1ccc(Cl)c([N+](=O)[O-])c1`, the Potency entry is “inactive”.

On to `Cc1c(Br)c([N+](=O)[O-])nn1CC(=O)N1CCN(Cc2ccccc2)CC1`, for which the Potency result was “inactive”.

`CCn1c2ccccc2c2cc(NC(=O)COC(=O)c3ccccc3Br)ccc21`: the Potency entry was “inactive”.

`COc1ccc(CN2CCC(c3nc4ccc(Cl)cc4[nH]3)CC2)cc1`: the Potency entry was “inactive”.

On to `CCOc1cnc(C(=O)NNC(=O)c2ccccc2Br)o1`, for which the Potency result is “inactive”.

In the case of `CCC(c1nnnn1Cc1ccco1)N(CCc1ccccc1)Cc1cc2cccc(C)c2[nH]c1=O` (centres undefined), the Potency is 7.94 µM (active).

On to `CCOc1ccc(CN2CCN(Cc3ccc(C)o3)CC2CCO)cc1` (centres undefined), for which the Potency entry is “inactive”.

On to `CCOC(=O)CN1C(=O)C(O)(CC(=O)c2ccccn2)c2ccccc21` (centres undefined), for which the Potency is 0.224 µM (active).

With `Cc1cccc(NC(=S)N2CCCC(c3nc4ccccc4[nH]3)C2)c1` (centres undefined), the Potency entry was “inactive”.

As for `CC(=O)c1ccc(N2CCN(S(=O)(=O)c3c(C)[nH]c(=O)[nH]c3=O)CC2)cc1`, the Potency result was “inactive”.

With `C(=N/N1CCN(c2ccccc2)CC1)/c1cccs1`, the Potency entry is “inactive”.

In the case of `O=C(c1ccco1)N1CCN(C(=O)C2CC(c3ccc(F)cc3)=NO2)CC1` (centres undefined), the Potency result is “inactive”.

Turning to `Cc1ccc(S(=O)(=O)NCC(=O)OCC(=O)N2CCc3ccccc32)cc1`, the Potency entry was “inactive”.

Turning to `COc1cccc(OC)c1C(=O)NC(=S)Nc1ccc(N2CCOCC2)c(Cl)c1`, the Potency entry is “inactive”.

On to `CCn1c(Cc2ccccc2)nnc1SCC(=O)Nc1ccccc1`, for which the Potency result was “inactive”.

As for `CCCCN(CC)C(=O)c1ccc2c(c1)OCO2`, the Potency result was “inactive”.

Consider `O=C(c1cccc(F)c1)N1CCN(c2ccc([N+](=O)[O-])c(N3CCCCC3)c2)CC1`, for which the Potency is 8.91 µM (active).

Consider `COC(=O)Nc1sc2nc(C)cc(C)c2c1-n1cccc1`, for which the Potency entry is “inactive”.

On to `CN1CCN(S(=O)(=O)c2cccc(C(=O)O)c2)CC1`, for which the Potency result is “inactive”.

Regarding `COc1cccc(OC)c1C(=O)OCC(=O)/C(C#N)=C(\C)N`, the Potency entry is “inactive”.

In the case of `CC1=C(C)CC2C(=O)N(c3cccc4ccccc34)C(=O)C2C1` (centres undefined), the Potency was 12.6 µM (active).

For the molecule `CCCCNC(=O)C(=O)c1ccccc1NC(C)=O`, the Potency result is “inactive”.

Take `CCOc1ccc(NC(=O)NNC(=O)c2ccc(Cl)cc2Cl)cc1`: the Potency result was “inactive”.

On to `CCCC(=O)Nc1nnc(-c2ccccc2)o1`, for which the Potency result was “inactive”.

`FC(F)Oc1ccc(NC(=S)NCc2ccco2)cc1Cl`: the Potency was 14.1 µM (active).

Regarding `CCCCNC(=O)c1ccccc1NC(=O)c1ccccc1N(C)S(C)(=O)=O`, the Potency is 22.4 µM (active).

Turning to `CC(Sc1nnc2c(n1)C1CCC2(C)C1(C)C)C(=O)Nc1ccccc1` (centres undefined), the Potency entry is “inactive”.

`CC(=O)Nc1cccc([N+](=O)[O-])c1`: the Potency entry is “inactive”.

Regarding `COc1cc(CNC2CCCC2)c(Br)cc1OCc1ccccc1`, the Potency entry is “inactive”.

Consider `Cc1c(NC(=O)CSc2nnnn2-c2ccc(C(=O)O)cc2)c(=O)n(-c2ccccc2)n1C`, for which the Potency result was “inactive”.

In the case of `CCOC(=O)C1C(c2ccc(Cl)cc2)NC(=S)NC1(O)C(F)(F)F` (centres undefined), the Potency was 7.94 µM (active).

With `CCOC(=O)CSc1nc2c(c(=O)n(C)c(=O)n2C)n1Cc1ccccc1F`, the Potency is 39.8 µM (active).

As to `COc1ccc(C(C[N+](=O)[O-])n2nc(C)cc2C)cc1` (centres undefined), the Potency was 10 µM (active).

As for `COc1cc(/C=N\Nc2ccc([N+](=O)[O-])cn2)ccc1OCC(=O)O`, the Potency entry was “inactive”.

With `Cc1ccc(S(=O)(=O)/N=C(\N)c2ccc(F)cc2)cc1`, the Potency entry is “inactive”.

Take `CC(C)(O)C(=O)NN(C(=O)c1ccccc1)c1cccc(Br)c1`: the Potency entry was “inactive”.

Consider `CC(=O)c1ccc(NC(=S)N(Cc2ccccc2)C(C)C2CC2)cc1` (centres undefined), for which the Potency entry is “inactive”.

`COCCOC(=O)C1=C(C)NC(=O)NC1c1ccc(Cl)cc1` (centres undefined): the Potency result is “inactive”.

In the case of `CC(C)(C)n1nnnc1C(c1cccs1)N(Cc1cccnc1)CC1CCCO1` (centres undefined), the Potency entry was “inactive”.

With `O=C(CCl)N(Cc1cccc([N+](=O)[O-])c1)c1cccc(Cl)c1`, the Potency was 0.158 µM (active).

Consider `COC(=O)C1=C(C)NC(=O)CC1c1ccccc1OC` (centres undefined), for which the Potency entry was “inactive”.

As to `O=C(CSc1ncnc2c1nnn2Cc1ccc(F)cc1)NC1CCCC1`, the Potency entry was “inactive”.

For `Cc1cc2c(c(=O)n1Cc1ccco1)C(c1ccccc1)C(C#N)=C(N)O2` (centres undefined), the Potency result was “inactive”.

Turning to `Cn1c(/C(C#N)=C2/CCCCCN2)nc2ccccc21`, the Potency is 17.8 µM (active).

On to `COc1c2c(cc3occ(-c4ccc5c(c4)OCO5)c(=O)c13)OC(C)(C)C=C2`, for which the Potency is 14.1 µM (active).

Consider `COc1ccc(Nc2cc(C)nc(-n3nc(C)cc3C)n2)cc1`, for which the Potency entry is “inactive”.

In the case of `O=C(CO/N=C/c1ccccc1OC(F)F)NC1CCCC1`, the Potency entry was “inactive”.

Regarding `Cn1nc(C(F)(F)F)cc1-c1ccc(/C=C(\C#N)C(=O)c2cccc(C(F)(F)F)c2)s1`, the Potency entry was “inactive”.

`COc1cc(-c2nn3c(-c4cccc(C)c4)nnc3s2)cc(OC)c1OC`: the Potency result was “inactive”.

Take `O=C(Nc1ccc2c(c1)OCO2)c1ccc(N2C(=O)c3ccccc3C2=O)cc1`: the Potency entry is “inactive”.

Turning to `CCCOC(=O)c1[nH]c2c(c1C)C(=O)CC(c1cc(OC)c(OC)c(OC)c1)C2` (centres undefined), the Potency was 0.355 µM (active).

In the case of `Oc1ccccc1CNCc1ccccc1O`, the activity, negative = inhibition is -6.72% [at 13.5 µM].

For `O=C(NCC1CCN(Cc2ccccc2Cl)CC1)Nc1cccc(Cl)c1`, the Potency entry is “inactive”.

On to `COc1ccc(C)cc1NC(=O)CCS(=O)(=O)c1cccc2nonc12`, for which the Potency result was “inactive”.

`O=C(COC(=O)c1ccncc1)c1ccccc1`: the Potency entry was “inactive”.

Turning to `CCc1cc(CNC(=O)CC2C(=O)NCCN2CC2CCCCC2)on1` (centres undefined), the Potency entry is “inactive”.

As for `O=C(CN1C(=O)NC2(CCCCCC2)C1=O)NC1CC1`, the Potency entry was “inactive”.

Regarding `CCOC(=O)COc1ccc([N+](=O)[O-])cc1`, the Potency result is “inactive”.

On to `CCOC(=O)Cc1ncccc1C(=O)Nc1ccc(OC)cc1`, for which the Potency result was “inactive”.

As for `CC(Oc1ccccc1)C(=O)NN1Cc2ccccc2C1=N` (centres undefined), the Potency result is “inactive”.

Turning to `COC(=O)c1sccc1NC(=O)c1csc2c1CCCC2`, the Potency is 22.4 µM (active).

On to `O=c1[nH]n2c(=O)c3c([nH]c2c1N=Nc1ccccc1)CCC3`, for which the Potency result is “inactive”.

As to `C/C(=N\NC(=O)c1ccccc1C)c1ccc(N2CCOCC2)cc1`, the Potency entry was “inactive”.

For `COc1ccc(-n2nc3c(c2NC(=O)c2ccc(N4C(=O)CCC4=O)cc2)CSC3)cc1`, the Potency entry was “inactive”.

As to `Cc1cc(C)n2nc(SCC(=O)NC(=O)NCc3ccco3)nc2n1`, the Potency result is “inactive”.

For `Cc1ccc(Cl)cc1NC(=S)N(CCN(C)C)Cc1cccs1`, the Potency entry is “inactive”.

For the molecule `COc1cccc(C(=O)Nc2cccnc2)c1OC`, the Potency entry is “inactive”.

As for `CCn1c(CNC(=O)c2ccc(OC)c(OC)c2)nnc1SCC(=O)Nc1ccccc1`, the Potency result was “inactive”.

Consider `Clc1ccc(-c2csc(-c3ccncc3)n2)cc1`, for which the Potency entry is “inactive”.

With `O=C(Cn1c2[n+](c3ccc(C(F)(F)F)cc31)CCCCC2)Nc1c(F)cccc1F`, the Potency entry was “inactive”.

As for `Cc1nn(C)c(C)c1S(=O)(=O)N1CCC(CO)(Cc2ccc(Cl)cc2)CC1`, the Potency entry was “inactive”.

Take `COc1ccc(C)cc1NC(=O)CSc1ccc(Cl)cc1`: the Potency entry was “inactive”.

Regarding `Cc1ccn(C(CC(=O)c2ccc(Br)cc2)C(=O)O)n1` (centres undefined), the Potency result is “inactive”.

On to `CC(=O)c1ccc(NC(=S)NC(=O)CC(C)C)cc1`, for which the Potency result is “inactive”.

As for `Clc1ccc(N/N=C/c2cccs2)nn1`, the Potency entry was “inactive”.

As to `COC(=O)c1sc(SC)c(S(=O)(=O)C(C)C)c1N/N=C(\C#N)S(=O)(=O)c1ccccn1`, the Potency result was “inactive”.

In the case of `COc1ccc(-c2nc3cc([N+](=O)[O-])ccc3o2)cc1OC`, the Potency result is “inactive”.

`C#CCN1C(=O)C(O)(CC(=O)c2cc(OC)ccc2OC)c2ccccc21` (centres undefined): the Potency is 3.55 µM (active).

For `O=C(COC(=O)c1ccc(F)cc1)Nc1nc2ccc([N+](=O)[O-])cc2s1`, the Potency entry was “inactive”.

In the case of `Cc1ccccc1-n1c(C)cc(/C=C2\NC(=O)NC2=O)c1C`, the Potency entry is “inactive”.

Consider `O=C(C(=O)N1CCc2ccccc2C1)N1CCc2ccccc2C1`, for which the Potency result is “inactive”.

As to `Cc1ccc(-n2c(C)cc(C(=O)CSc3nnc4ccccn34)c2C)cc1`, the Potency result is “inactive”.

Take `CCOC(=O)C1(C)NC(c2ccco2)C2C(=O)N(c3ccccc3)C(=O)C21` (centres undefined): the Potency result was “inactive”.

Regarding `Cc1cc(C)nc(SCC(=O)N(C)C)n1`, the Potency entry is “inactive”.

As to `COC/C=C/C1=CC2=CC(=O)C(C)(OC(=O)CCC(=O)OC)C(=O)C2=CO1` (centres undefined), the Potency result was “inactive”.

For the molecule `CCCNCc1cc(OCC)c(OCC(=O)Nc2ccccc2)cc1Br`, the Potency result is “inactive”.

For `O=C(CSc1nc2c(cnn2-c2ccc(F)cc2)c(=O)[nH]1)N1CCCCCC1`, the Potency is 0.126 µM (active).

The record behind these values is PubChem BioAssay AID1030 (National Center for Advancing Translational Sciences (NCATS), 2008).
